# Bioassay records (PubChem BioAssay)
# Pol kappa inh-1: blocks human DNA polymerase kappa activity; hit rate 0.53% among 400,000; purified Pol kappa, fluorescent DNA synthesis assay, 10 min; Potency, µM (top dose mostly 107 µM), most hits filed as inhibitors
#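 Inhibition of 10 nM Pol kappa is measured by a fluorescent read-out at 0 and 10 min following addition of 50 nM substrate (final), with a 15-min room-temperature compound preincubation.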
# Pol beta inh: inhibitors of human DNA polymerase beta; P06746; Pol beta primer extension/strand displacement, fluorescence kinetic; Potency, µM (highest dose often 114 µM), most hits filed as inhibitors; hit rate 1.3% among 340,000; AID 485314
#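 Values derive from four-parameter Hill fits of normalized kinetic data: reads at 0 and 10 min following addition of 50 nM substrate to 10 nM Pol beta preincubated 15 min with compound.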
# Pol eta inh-1: blocks human DNA polymerase eta activity | Q9Y253 | recombinant Pol eta, fluorescent DNA replication assay | Potency, µM (doses to about 114 µM), actives largely listed as inhibitors | hit rate 1.2% among 390,000 | AID 588591
# Target sequence (Q9Y253 whole entry, looked up): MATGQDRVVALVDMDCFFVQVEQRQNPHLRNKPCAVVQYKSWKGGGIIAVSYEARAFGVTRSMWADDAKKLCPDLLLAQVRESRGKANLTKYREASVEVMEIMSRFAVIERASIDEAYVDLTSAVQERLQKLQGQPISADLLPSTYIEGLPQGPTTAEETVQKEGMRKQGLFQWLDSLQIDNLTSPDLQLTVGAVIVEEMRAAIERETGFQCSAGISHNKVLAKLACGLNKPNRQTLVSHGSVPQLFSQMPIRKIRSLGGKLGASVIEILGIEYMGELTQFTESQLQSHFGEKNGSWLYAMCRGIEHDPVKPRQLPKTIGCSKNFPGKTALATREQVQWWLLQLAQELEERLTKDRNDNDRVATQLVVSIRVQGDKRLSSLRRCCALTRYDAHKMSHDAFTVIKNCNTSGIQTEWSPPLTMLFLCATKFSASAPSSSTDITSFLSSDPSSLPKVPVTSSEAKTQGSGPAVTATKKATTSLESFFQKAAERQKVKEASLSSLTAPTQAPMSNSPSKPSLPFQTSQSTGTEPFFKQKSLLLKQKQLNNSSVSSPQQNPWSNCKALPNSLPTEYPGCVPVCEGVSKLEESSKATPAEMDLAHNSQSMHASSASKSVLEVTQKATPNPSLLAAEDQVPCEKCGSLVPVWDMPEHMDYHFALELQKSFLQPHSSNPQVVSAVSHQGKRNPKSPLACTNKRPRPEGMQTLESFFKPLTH
#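 Pol eta (10 nM) was preincubated with compounds for 15 min at room temperature, after which fluorescent replication substrate (50 nM final) was added to start the reaction. Fluorescence was read kinetically at 0 and 10 min.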
# Pol iota inh: inhibitors of human DNA polymerase iota; Q9UNA4; Pol iota fluorescent replication assay, 10 min; Potency, µM (series often up to 115 µM), usual class: inhibitors; hit rate 1% among 390,000
#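 Pol iota at 10 nM preincubated 15 min with compounds at room temperature; reaction started with fluorescent substrate, 50 nM final. Fluorescence read kinetically at 0 and 10 min; buffer-only wells as negative control.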
# FEN1 inh: inhibitors of human flap endonuclease 1. P39748. Recombinant FEN1 flap cleavage, fluorescence, 15 min. Potency, µM (titrated, usually from 114 µM), hits mostly inhibitors. hit rate 0.35% among 390,000. AID 588795; further: nearly all actives have a fitted effect of over 65% in size
#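 Quantitative HTS format: each compound was titrated, incubated with 10 nM nuclease for 15 min at room temperature, then challenged with flap substrate at 50 nM final. Signal change over 15 min gave concentration–effect curves.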
# TDP1 block: TDP1 (human) enzyme inhibition; hit rate 0.28% among 350,000; Q9NUW8; Potency, µM (top dose mostly 130 µM), hits mostly inhibitors; AID 485290; recombinant TDP1, AlphaScreen DNA substrate cleavage; further: nearly all actives have a fitted effect of over 40% in size
#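 E. coli-derived human Tdp1, 1 nM final. Cpd preinc 15 min RT; substrate 15 nM final, 5 min RT; AS bead mix 10 ug/ml final, 10 min RT. Signal loss = tyrosine-FITC cleavage. No-enzyme wells = max signal.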
# GALK confirm: confirmation of human galactokinase (GALK) inhibitors; shares compounds with Pol eta inh-1; purified GALK, Kinase-Glo ATP depletion luminescence; Potency, µM (titrated, usually from 115 µM), most hits filed as inhibitors; hit rate 70% among 150; AID 2015
# GALK redox cs: counter-screen for GALK inhibitors: redox cycling H2O2 generation | shares compounds with Pol eta inh-1 | Phenol red-HRP H2O2 redox cycling, absorbance 600 nm | Potency, µM (top dose mostly 115 µM), actives largely listed as inhibitors | hit rate 40% among 150 | AID 2035
# HEK293 tox: counter-screen for GALK inhibitors: HEK293 cell cytotoxicity; shares compounds with Pol eta inh-1; hit rate 10% among 170; Potency, µM (top dose mostly 46.1 µM), hits mostly inhibitors; HEK-293 viability, ATP luminescence (CellTiter-Glo), 24/48 h
# Pol kappa inh-2: confirmation of human DNA polymerase kappa inhibitors. shares compounds with Pol eta inh-1. purified Pol-kappa, fluorescent strand-displacement substrate. Potency, µM, most hits filed as inhibitors. hit rate 76% among 920. AID 720501
# Pol eta inh-2: Pol eta (human) inhibition, cherry-pick confirmation | shares compounds with Pol eta inh-1 | Pol eta primer extension, TAMRA/BHQ fluorescence, 10 min | Potency, µM, usual class: inhibitors | hit rate 64% among 2,600 | AID 720502
# Hits are given with their value; 0 = inactive; ? = inconclusive; - = no result given; [ ] = dose if it differs, or a comment. In the library only some 2.4% were active in any assay of this set; here they are far more common. The call rests on the fitted dose curve; in most records, active means well fitted curve in the direction sought with a large enough effect; inconclusive means small, poorly fitted or top-dose-only effect, or another doubt; inactive means no such curve, though single readings can be large; an effect the other way counts as inactive or inconclusive.
SMILES,Pol kappa inh-1,Pol beta inh,Pol eta inh-1,Pol iota inh,FEN1 inh,TDP1 block,Pol eta inh-2,others
O=C(NCc1ccco1)c1c(Cl)cccc1Cl,-,-,0,-,-,-,-,
O=C(NC1(O)C(=O)c2ccccc2C1=O)c1c(Cl)cccc1Cl,0,0,45µM,1.6µM,0,0,?,GALK confirm=24µM;GALK redox cs=9.4µM;HEK293 tox=0
CC(C)C[C@@H](CNCC(=O)[C@H](Cc1c[nH]c2ccccc12)NC(=O)c1[nH]cnc1C(=O)N[C@@H](C)CN)NC(=O)c1nc[nH]c1C(=O)N[C@@H](CC(=O)O)C(=O)O,0,-,0,?,0,-,-,
Cc1ccc(NC(=O)c2c(NC(=O)C(F)(F)F)sc3c2CCCCC3)cc1,?,?,50µM,?,?,0[12.3 µM],?,
CCOc1cc(CO)cc(Br)c1OCC(=O)O,0,-,16µM,?,0,-,85,
Cn1nc(C(=O)Nc2ccc(S(=O)(=O)Nc3ncccn3)cc2)ccc1=O,?,0,28µM,?,0,-,67,
Cc1noc(C)c1-c1ccc2ncnc(NCc3ccc(Br)cc3)c2c1,-,-,-,-,-,0,-,
COC(=O)c1cn(CCOc2ccccc2OC)c2ccccc12,0,0,?,0,0,0,-,
FC(F)(F)COCC(F)(F)F,0[19.4 µM],-,-,-,-,-,-,
CCCCSc1ncnc2c1c(-c1ccccc1)cn2-c1cccc(F)c1,0,0,0,?,0,0,-,
Cc1nc(-c2cccc(NC(=O)Nc3ccc([N+](=O)[O-])cc3)c2)no1,0,?,0,0,0,0,-,
O=C(Nc1cccc(Cl)c1)c1c(NC(=O)C(F)(F)F)sc2c1CCCC2,0,?,25µM,?,?,0[12.3 µM],?,
Cc1cc(NS(=O)(=O)c2ccc(NC(=O)COc3ccccc3[N+](=O)[O-])cc2)no1,?,18µM,20µM,35µM,0,0,67,
Cc1nc(Nc2nc3ccccc3o2)nc2c1C(=O)CC(C)(C)C2,-,-,-,-,-,-,-,HEK293 tox=0
O=c1cc(-c2cc(O)c(O)c(O)c2)oc2cc(O)cc(O)c12,0.4µM,-,-,-,-,0,-,GALK confirm=42µM;GALK redox cs=0;HEK293 tox=0
NC(C(=O)O)C(O)C(=O)O (stereo not given),0,-,-,-,-,0,-,
Cc1cc(C)cc(NC(=O)CCc2c(C)nc3nc(CNC(=O)c4cccc(F)c4)nn3c2C)c1,0,0,0,0,0,0,-,
CCCCCNc1nc2c(-c3ccccc3)nnn2c2ccccc12,0,0,0,0,0,0,-,
COc1ccc2occ(CC(=O)Nc3ccc(S(=O)(=O)Nc4nccc(C)n4)cc3)c2c1,?,?,79µM,?,0,0,?,Pol kappa inh-2=47
O=C(O)c1cc(-c2ccc(/C=N/NC(=S)Nc3ccccc3)o2)ccc1Cl,79µM,28µM,20µM,35µM,0,-,?,Pol kappa inh-2=75
COc1ccc(C2=Nn3c(nnc3-c3ccccc3OC)SC2)cc1OC1CCOC1 (stereo not given),45µM,-,0,0,0,0,-,Pol kappa inh-2=4.2
CCOC(=O)N/N=C\C=C\c1ccco1,0,?,79µM,?,0,0,76,
COC(=O)Cc1cc(C)cc2c(=O)cc(-c3ccoc3)oc12,0,-,50.1µM,?,0,-,?,
COc1ccc(CNC(=O)Cn2ncn3c(cc4ccccc43)c2=O)cc1,0,0,0,0,0,-,-,
CCC(C)[C@H]1CNCCN1CC1(c2ccccc2)CC1 (stereo not given in full),0,-,0,?,0,0,-,
SMILES,Pol kappa inh-1,Pol beta inh,Pol eta inh-1,Pol iota inh,FEN1 inh,TDP1 block,Pol eta inh-2,others
COc1cc(/C=C2/C(=N)N3C(=NC2=O)SN=C3S(=O)(=O)C(C)C)ccc1OS(=O)(=O)c1ccccc1,-,?,-,-,-,0,-,GALK confirm=?;GALK redox cs=0;HEK293 tox=0
COc1cc(/C=C2\C(=N)N3N=C(S(C)(=O)=O)SC3=NC2=O)ccc1OS(=O)(=O)c1ccc(C)cc1,?,100µM,32µM,20µM,0,0,48,
Cc1c(C(=O)N2CCCC2)sc(NC(=O)c2ccc(Cl)cc2)c1C#N,0,0,0,0,0,0,-,GALK confirm=?;GALK redox cs=0;HEK293 tox=0
O=C(NC1(O)C(=O)c2ccccc2C1=O)c1ccccc1,0,0,32µM,6.3µM,0,0,-,GALK confirm=24µM;GALK redox cs=11µM;HEK293 tox=0
CCOC(=O)C1=C(C)N[C@@]2(O)c3ccccc3C(=O)[C@@]12O,0,0,0,0,0,0,-,
CC(C)c1cnc2c(c1SCC(=O)Nc1cccc(F)c1)c(=O)n(C)c(=O)n2C,0,0,0,0,0,0,-,
COc1ccc(/C=C/C(=O)NC(=S)Nc2ccc(S(=O)(=O)Nc3cc(OC)ncn3)cc2)cc1,0,0,0,?,0,-,-,
Cc1ccc(C)c(S(=O)(=O)c2nnn3c2nc(N2CCCCC2)c2sccc23)c1,0,0,0,0,0,0,-,
O=C(O)c1ccc(-n2[nH]c3c(c2=O)CCCC3)cc1,?,28µM,35µM,?,0,-,?,Pol kappa inh-2=24
O=C1C=C(c2ccc3cc[nH]c3c2)C[C@@H](c2ccc3c(c2)OCO3)C1,79.4µM,-,22.4µM,14.1µM,?,?,75.7,
Cc1ccc(N2NC(=O)/C(=C/c3ccc(-c4ccc(Cl)c(C(=O)O)c4)o3)C2=O)cc1,?,32µM,22µM,?,0,0,60,
CSc1ccccc1NC(=O)c1cc2c(=O)n3ccccc3nc2s1,0,0,0,0,0,0,-,
CC(C)N1C(=O)S/C(=C\c2ccc(-c3ccc(Cl)c(C(=O)O)c3)o2)C1=O,50µM,0,8.9µM,?,?,25µM,27,
Cc1oc(C(=O)O)cc1CSCc1cc(C(=O)O)c(C)o1,?,22.4µM,3.16µM,?,0,-,26.9,
CCNc1ncc2nc(CCc3ccccc3)c(=O)n(CCOC)c2n1,0,-,-,-,-,-,-,
CC(CC(=O)NCc1ccc(Cl)cc1)CC1=NS(=O)(=O)c2ccccc2N1 (stereo not given),0,0,0,0,0,0,-,
